High-throughput results deposited in PubChem BioAssay by several laboratories.
A selection: hits, their analogues and other compounds. The true share with any hit is near 2.3%.
Mcl1-Bid inh: Mcl-1/Bid interaction inhibition; TR-FRET Mcl-1/Bid-Dy647 peptide binding, 1536-well; inhibition, % at 21.7 µM; actives 0.97% (n = 220,000); Q07820; AID 1021;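 active means compounds that cut the binding signal by more than half at the single screening dose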;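 further: His-tagged Mcl-1 with europium anti-His antibody binding Bid BH3 peptide; 0% = Mcl-1 plus peptide wells and 100% = peptide-only wells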
Target sequence (Q07820 whole entry, looked up): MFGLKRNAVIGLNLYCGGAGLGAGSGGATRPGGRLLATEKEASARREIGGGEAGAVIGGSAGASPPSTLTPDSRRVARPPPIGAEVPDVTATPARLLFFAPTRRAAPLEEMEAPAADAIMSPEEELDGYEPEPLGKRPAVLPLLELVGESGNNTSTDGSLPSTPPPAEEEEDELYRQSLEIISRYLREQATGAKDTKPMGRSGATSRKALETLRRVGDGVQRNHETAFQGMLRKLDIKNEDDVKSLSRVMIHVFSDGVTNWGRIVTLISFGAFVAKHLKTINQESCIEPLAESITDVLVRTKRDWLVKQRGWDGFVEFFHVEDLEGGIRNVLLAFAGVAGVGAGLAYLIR
GLD-1 TGE inh: GLD-1-TGE RNA interaction inhibition (C. elegans). actives 0.44% (n = 320,000). inhibition, % at 5.96 µM. Q17339. purified GLD-1 + fluorescein TGE RNA, fluorescence polarization. AID 2280;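 active means percent inhibition above a per-plate cutoff, the plate mean of test compounds plus 3 SD, cut at about 30% in these data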;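 further: 0% = DMSO wells with GLD-1 and probe and 100% = wells lacking GLD-1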
Bim-Mcl-1: inhibitors of Bim-Mcl-1 interaction, human. Q07820. Bead-based flow cytometry, Bim peptide-Mcl-1 binding. inhibition, % at 10 µM. actives 0.1% (n = 190,000); in the data active means inhibition above about 40%;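 further: 0% = no compound tracer wells and 100% = peptide blocker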
Mcl1 Noxa PPI: Mcl-1/Noxa interaction inhibition. inhibition, % at 21.7 µM. TR-FRET Mcl-1/Noxa peptide binding, 2 h. actives 1.5% (n = 220,000). AID 1022;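 active means compounds that cut the protein-peptide binding signal by more than 50% relative to plate controls in a single-dose test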;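 further: His-tagged Mcl-1 with rhodamine Noxa BH3 peptide and terbium anti-His antibody; 0% = Mcl-1 plus Noxa peptide wells and 100% = peptide-only wells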
MCL1-BIM inh: disrupts human MCL1 binding to BIM-BH3 peptide; Q07820; GST-MCL1 / FITC-Bim-BH3 fluorescence polarization; actives 0.68% (n = 320,000); inhibition, % at 10.9 µM;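 active means inhibition above the mean inhibition of all tested compounds plus 3 SD, set per campaign, cut at about 40% in these data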;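 further: 0% = DMSO wells and 100% = unlabeled Bim-BH3 peptide control; higher means more loss of mP so more displacement of Bim peptide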
BCLXL inh: blocks human Bcl-xL binding to Bim BH3 peptide; Q07817; GST-Bcl-xL / FITC-Bim BH3 peptide fluorescence polarization; inhibition, % at 10.9 µM; actives 0.7% (n = 320,000); AID 2129;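 active means inhibition above the mean of all tested compounds plus 3 SD, cutoff set per campaign, cut at about 30% in these data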;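 further: 0% = DMSO wells and 100% = unlabeled Bim-BH3 peptide competitor; inhibitors lower millipolarization by displacing the labeled peptide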
Target sequence (Q07817 whole entry, looked up): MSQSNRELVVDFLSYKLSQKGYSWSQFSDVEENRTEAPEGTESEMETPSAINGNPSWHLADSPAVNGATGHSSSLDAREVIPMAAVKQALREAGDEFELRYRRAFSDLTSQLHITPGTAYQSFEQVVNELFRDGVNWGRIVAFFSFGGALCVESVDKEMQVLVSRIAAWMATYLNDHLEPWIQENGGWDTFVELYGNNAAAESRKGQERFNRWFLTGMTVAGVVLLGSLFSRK
Bcl-xL conf: counter-screen for MCL1 inhibitors: confirmation of human Bcl-xL inhibitors. shares compounds with MCL1-BIM inh. GST-Bcl-xL / FITC-Bim BH3 peptide FP binding. inhibition, % at 10.9 µM. actives 54% (n = 1,700). AID 2166;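 active means inhibition above a cutoff equal to the mean inhibition of all tested compounds plus 3 SD, cut at about 30% in these data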;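 further: 0% = DMSO wells and 100% = unlabeled Bim BH3 control peptide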
MCL1 BIM confirm: MCL1-BIM-BH3 interaction inhibition, confirmation; inhibition, % at 10.9 µM; AID 2168; GST-MCL1 / FITC-Bim-BH3 fluorescence polarization; actives 61% (n = 1,700); shares compounds with MCL1-BIM inh;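 active means inhibition above the average of all tested compounds plus 3 SD, cut at about 40% in these data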;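 further: 0% = DMSO wells and 100% = unlabeled Bim-BH3 control peptide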
An asterisk follows results filed as active; . = not tested or not shown; + = active, no number.

SMILES	Mcl1-Bid inh	GLD-1 TGE inh	Bim-Mcl-1	Mcl1 Noxa PPI	MCL1-BIM inh	BCLXL inh	Bcl-xL conf	MCL1 BIM confirm
COc1ccc(-n2c(C)ccc2-c2ccccc2)cn1	.	89*	.	.	128*	107*	89*	108*
Cn1c(=O)c2c(nc(CN3CCN(CCO)CC3)n2CCc2ccccc2)n(C)c1=O	-8	-4	0	26	7	2	.	.
O=C(CSc1nccn1-c1ccc(Cl)cc1)Nc1ccc2c(c1)OCO2	-32	-2	0	-1	-7	-7	.	.
COc1ccc(C(=O)N/N=C/c2cc3ccccc3[nH]c2=S)cc1	-107	11	27	44	44*	17	7	28
CCOC(=O)C1=C(CSc2nc3c(cc2C#N)CN(C)CC3)OC(N)=C(C#N)C1c1ccncc1 (stereo unspecified)	-3	61*	-2	12	143*	114*	108*	119*
COc1ccc(C2NC(=O)NC(O)(C(F)(F)F)C2C(=O)c2ccc(F)cc2)cc1 (stereo unspecified)	-6	7	-2	1	4	5	.	.
Clc1ccc(CNc2ccc(CNc3ncn[nH]3)cc2)cc1	-46	6	0	-8	3	2	.	.
COc1cc(C(=O)NC(CCSC)C(=O)OCc2cc([N+](=O)[O-])cc3c2OCOC3)cc(OC)c1OC (stereo unspecified)	-34	9	-1	11	-7	1	.	.
O=C(O)C1Cc2c([nH]c3ccccc23)C(c2ccc3c(c2)OCO3)N1 (stereo unspecified)	-32	14	0	8	59*	52*	12	9
c1ccc(Nc2nc(-c3ccccc3)nc3ccccc23)cc1	.	5	.	.	0	-3	.	.
CC1(C)CC(=O)C2=C(C1)OC1=C(C(=O)CC(C)(C)C1)C2c1ccc(O)cc1O	-20	128*	-5	41	+	174*	148*	194*
Cc1nc(-c2cc(-c3nc(-c4ccc(C(F)(F)F)cc4)no3)no2)cs1	-4	11	.	18	4	0	.	.
O=C(CSc1nc2nn(-c3ccccc3)c(=O)c-2c2n1CCCCC2)c1ccc(O)c(O)c1	.	-1	.	.	77*	21	33*	82*
O=[N+]([O-])c1ccccc1S(=O)(=O)c1ccccc1	.	1	.	.	4	4	.	.
O=C(N/N=C/c1cc2cc3c(cc2nc1Cl)OCO3)c1ccncc1	-4	6	.	-2	-1	3	.	.
CC1(C)Cc2c(C#N)c(N)sc(=S)c2CS1	-16	47*	2	41	71*	57*	71*	88*
COc1ccc(C(=O)NC(=S)Nc2cccnc2)cc1[N+](=O)[O-]	-24	1	-4	13	42*	27	22	19
CNc1ccc2c3c(cccc13)C(=O)N(C)C2=O	.	119*	.	.	+	178*	+	+
C=CCn1c(CSc2ccccc2[N+](=O)[O-])n[nH]c1=S	.	0	.	.	46*	18	28	46*
Cc1ccc(C(=O)N2CCCN(c3nc4cc5c(cc4cc3C#N)OCO5)CC2)cc1	.	58*	.	.	98*	87*	-3	-5
Cc1cccc(NC(=O)c2ccc(S(=O)(=O)N3CCCC3)cc2)c1C	.	0	.	.	11	3	.	.
Cc1ccc(Oc2c(CO)c(-c3ccccc3)nn2C)cc1	-19	9	0	7	48*	2	2	1
CCN(CC)c1ccc2c(c1)CCCN2	-55	90*	14	69*	128*	105*	28	19
CCCC1=Nc2cc(C(=O)N3CCN(c4ccccn4)CC3)ccc2Sc2ccc(C)cc21	.	8	.	.	5	1	.	.
N#C/C(=C\c1ccc(O)c(O)c1)C(=O)Nc1ccccc1	.	-15	.	.	17	-2	.	.
SMILES	Mcl1-Bid inh	GLD-1 TGE inh	Bim-Mcl-1	Mcl1 Noxa PPI	MCL1-BIM inh	BCLXL inh	Bcl-xL conf	MCL1 BIM confirm
CCCN(CCC)C(=O)Nc1ccc(F)cc1F	-9	-1	.	-3	-2	6	.	.
O=C(c1ccccc1)C(O)c1ccccc1 (stereo unspecified)	.	0	.	.	3	4	.	.
O=Cc1c(Cl)nc2ccccn2c1=O	28	19	.	-21	59*	56*	10	11
O=C(c1ccc2nc(-c3ccco3)c(-c3ccco3)nc2c1)N1CCN(c2ncccn2)CC1	-47	15	8	100*	81*	38*	35*	50*
CCCn1c(N)c(C(=O)CSc2nnc(C3CC3)n2Cc2ccccc2)c(=O)n(C)c1=O	.	-2	.	.	-3	-11	.	.
Cc1ccc2nc(Cc3ccc(N)cc3)[nH]c2c1	34	5	0	29	2	-1	.	.
CCCCCCCCCCCCCCCC(=O)OC(CC(=O)O)C[N+](C)(C)C (stereo unspecified)	.	3	.	.	85*	12	9	8
COc1ccc(/C=c2\s/c(=C(/C#N)C(=O)NCc3ccco3)n(-c3ccccc3)c2=O)cc1	-9	-5	0	10	2	2	.	.
CCOC(=O)C1=C(c2ccccc2)NC(=O)NC1c1ccc(OC)cc1 (stereo unspecified)	1	-7	2	27	-11	-7	.	.
Cc1ccc(Cl)cc1N1CCN(S(=O)(=O)c2ccc3c(c2)OCCO3)CC1	8	3	-1	9	4	2	.	.
COC(=O)c1ccccc1NCc1cc(=O)oc2cc(O)c(O)cc12	.	-1	.	.	60*	9	23	65*
COc1ccc(NC(=O)CN(C)C(=O)c2cc3c(s2)CCC3)cc1	.	6	.	.	74*	3	-1	71*
O=C(OCC(=O)N1CCN(C(=O)c2ccco2)CC1)c1cc(-c2ccco2)nc2ccccc12	-1	12	1	99*	82*	31*	29	73*
COCCNc1nnc(SCC(=O)NNC(=O)c2ccc([N+](=O)[O-])cc2)s1	.	5	.	.	75*	-1	-3	7
COc1cc2c(cc1NC(=O)COC(=O)CNS(=O)(=O)c1ccc(C)cc1)oc1ccccc12	-5	4	2	13	-14	-1	.	.
